# CHX counter: counter-screen for Shiga toxin inhibitors: cycloheximide protein synthesis inhibition | cell reporter, cycloheximide protein synthesis inhibition counterscreen | actives 12% (n = 300,000) | AID 2314 | max response, %; in the data active = max response mostly above about 13%, no sharp cut-off; inactive = mostly below about 14%; also: read at 38.3 µM for the half of the compounds with a filed dose; 0% is about no effect
# RE007 growth inh: less growth of the S. pombe RE007 Vpr strain. Potency, µM (highest dose often 92.2 µM), without a hit: at the highest dose activity change, negative = less growth, usual class: inhibitors. AID 651644. actives 0.21% (n = 360,000). S. pombe RE007 Vpr strain, BacTiter-Glo ATP luminescence, 24 h; active = well fitted falling curve with a large enough effect; inconclusive = small, poorly fitted or top-dose-only effect; inactive = no such curve, though single readings can be large or run the other way; also: potency is read from the fitted curve at half-maximal effect; % is scaled to controls: 0 for no effect and ±100 for the full control effect; nearly all actives have a fitted effect of over 50% in size
#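 Fission yeast RE007 carrying one integrated HIV-1 vpr copy, seeded at OD 0.01 in PMG+AL medium with 23 nL pinned compound. Grown 24 h at 30 degrees; viability read by BacTiter-Glo luminescence after 5 min.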
# Giardia FBPA inh: Giardia lamblia aldolase inhibition; actives 0.71% (n = 290,000); purified Giardia FBPA; A8B2U2; Potency, µM (highest dose often 59.6 µM), for the others: at the highest dose activity, negative = inhibition, hits mostly inhibitors; also: potency is read from the fitted curve at half-maximal effect; % is scaled to controls: 0 for no effect and ±100 for the full control effect; nearly all actives have a fitted effect of over 55% in size
#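 40 nM FBPA preincubated 10 min at RT with compound (up to 57.5 uM final), then substrate plus GAPDH/TPI/NAD/arsenate coupling and diaphorase/resazurin added. Fluorescence read after 20 min at RT, 525/598 nm.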
# LmPK inhibitor: LmPK (Leishmania mexicana) enzyme inhibition; Potency, µM (doses to about 57.5 µM), for inactives: top-dose activity change, negative = inhibition, most hits filed as inhibitors; purified LmPK, Kinase-Glo ATP luminescence, 1 h; actives 0.37% (n = 290,000); Q27686; AID 1721; also: potency is read from the fitted curve at half-maximal effect; % is scaled to controls: 0 for no effect and ±100 for the full control effect
# Target sequence (Q27686 whole entry, looked up): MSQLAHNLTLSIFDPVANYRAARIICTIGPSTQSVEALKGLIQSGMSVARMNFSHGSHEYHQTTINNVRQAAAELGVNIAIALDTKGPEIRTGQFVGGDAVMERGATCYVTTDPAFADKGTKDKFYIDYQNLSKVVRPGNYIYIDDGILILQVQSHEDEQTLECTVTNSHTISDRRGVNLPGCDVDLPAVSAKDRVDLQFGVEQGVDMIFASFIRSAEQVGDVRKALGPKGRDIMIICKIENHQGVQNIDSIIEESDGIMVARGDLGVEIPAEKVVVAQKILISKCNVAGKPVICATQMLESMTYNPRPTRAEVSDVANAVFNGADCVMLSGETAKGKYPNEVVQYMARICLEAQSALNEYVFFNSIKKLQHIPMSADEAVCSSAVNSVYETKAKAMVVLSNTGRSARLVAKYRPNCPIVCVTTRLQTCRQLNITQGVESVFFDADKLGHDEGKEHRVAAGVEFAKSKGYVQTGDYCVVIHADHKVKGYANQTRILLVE
#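 Pyruvate kinase activity monitored as ATP production (luciferase luminescence). Conditions: 0.1 nM enzyme, 0.5 mM PEP, 0.1 mM ADP, 1 h, RT; normalized against uninhibited and no-enzyme wells.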
# Shiga toxin inh: inhibitors of Shiga toxin in Vero cells; inhibition, % at 38.7 µM; Vero cells, Shiga toxin protein synthesis inhibition reporter; actives 9.2% (n = 290,000); in the data active = inhibition mostly above about 28%, no sharp cut-off; inactive = mostly below about 43%; also: 0% is about no effect
# TbPYK inhibitor: blocks Trypanosoma brucei pyruvate kinase; Q57TT1; TbPYK enzyme, Kinase-Glo Plus ATP luminescence, 45 min; Potency, µM (series often up to 76.8 µM), for inactives: at the top dose activity, negative = inhibition, actives largely listed as inhibitors; actives 0.12% (n = 410,000); AID 624173; also: potency is read from the fitted curve at half-maximal effect; % is scaled to controls: 0 for no effect and ±100 for the full control effect; nearly all actives have a fitted effect of over 50% in size
#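 Screened from lowest to highest concentration, compounds were pinned into TbPYK/substrate mixtures, and ADP (130 uM final) was added. Plates sat at room temperature for 45 min prior to Kinase-Glo Plus detection by luminescence.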
# The depositor's hits bear a star; ? = inconclusive; · = not tested or not shown; [ ] = remark or other dose. Many of the other results were omitted from the sample, so hits are more common in it than they were. Unless noted, calls follow the shape of the dose curve; as a rule, active = well fitted curve in the direction sought with a large enough effect; inconclusive = small, poorly fitted or top-dose-only effect, or another doubt; inactive = no such curve, though single readings can be large; an effect the other way counts as inactive or inconclusive.
SMILES,CHX counter,RE007 growth inh,Giardia FBPA inh,LmPK inhibitor,Shiga toxin inh,TbPYK inhibitor
Cc1nc(N)sc1C(=O)Nc1ccccc1,35.5*,-12.7%,-23.1%,?,67.8*,-11.4%
COc1ccccc1CN(Cc1nc2ccccc2c(=O)[nH]1)C(=O)Nc1ccccc1C,6.8,1.8%,-23.6%,-0.4%,0.9,-0.4%
Cc1ccc(NC(=O)CN2C(=O)c3ccccc3S2(=O)=O)cc1C,11.5*,20.5%,-3.1%,0.2%,10.9,4.7%
O=C(NCCC1=CCCCC1)c1ccc(Cl)cc1,32.6*,·,-3.9%,0.4%,45.8,·
O=C(COc1ccccc1F)Nc1ccc2c(c1)CCC2,·,-15.9%,·,·,·,3.9%
Cc1ccc2c(c1)c(=O)c1ccccc1n2CCCC(=O)Nc1cc(Cl)ccc1C,·,·,·,·,·,-15.4%
CC(=O)c1cccc(NC(=O)c2cccc(NC(=O)c3ccco3)c2)c1,4.2,3.4%,0.3%,-1.8%,·,0.2%
CC(C)Cc1cc(C(=O)Nc2ccc(F)cc2F)no1,56.2*,-2.9%,5.8%,-20.8%,90.4*,2.5%
CCOc1ccc(NC(=O)CN(C)S(=O)(=O)c2ccc3[nH]c4c(c3c2)CCCC4)cc1,·,·,·,·,·,0.4%
COc1nccnc1NS(=O)(=O)c1ccc(NCc2cc(Br)ccc2O)cc1,37.1*,11.5%,4.0%,-4.6%,57.1*,9.3%
O=C(Nc1ccc2c(c1)OCCO2)C1CCN(S(=O)(=O)c2cccc3nsnc23)CC1,-0.7,21.4%,-3.9%,4.8%,9.4,0.3%
Cc1ccc(S(=O)(=O)c2nc(S(C)(=O)=O)sc2N2CCC(C)CC2)cc1,-3.2,0.6%,·,0.7%,12.8,5.2%
CCC(C)NC(=O)c1cc2c(=O)n3ccccc3nc2s1 (configuration not stated),34.9*,-7.7%,-3.0%,0.3%,31.8*,-9.8%
COc1ccc(-c2nc(-c3cccs3)no2)cc1,9.7,-27.3%,0.2%,15.8µM*,-13.5,-23.7%
COc1ccc(-c2noc(CN(C)C3CCOCC3)n2)cc1,13.2,8.9%,-2.3%,-8.0%,29.6,3.7%
CCOc1ccccc1N(CC(=O)Nc1cccnc1)S(=O)(=O)c1ccc(C)cc1,50.3*,-8.4%,-0.4%,-3.6%,160.4*,4.3%
C/C(=N\NC(=O)c1ccccc1O)c1ccc(NC(=O)c2ccccc2)cc1,38.0*,-4.1%,·,-7.1%,68.8*,1.7%
CCNc1nc(Oc2ccc(C(=O)OC)cc2)nc(N(C)C)n1,4.0,20.1%,1.8%,-2.1%,8.7,-2.0%
COc1cc(/C(C)=N/N2CCN(c3ccccc3OC)CC2)ccc1O,21.6*,-13.2%,9.4%,-7.2%,19.9,1.8%
COc1ccccc1-c1nnc(NC(=O)c2ccc(S(=O)(=O)N3CCOCC3)cc2)o1,-1.2,-5.1%,·,2.3%,5.3,-1.4%
O=C(Nc1ccc2[nH]c(=O)c(=O)[nH]c2c1)c1cccc(F)c1,·,·,·,·,·,2.7%
Cc1ccc(Nc2nnc(SCC(=O)Nc3ccc(S(=O)(=O)N4CCOCC4)cc3)s2)cc1,49.0*,4.1%,-6.2%,-0.3%,110.9*,-4.6%
CC(NC(=O)c1ccco1)C(=O)Nc1nccs1 (configuration not stated),·,-2.3%,·,·,·,-2.8%
COc1ccc(/C=C/C(=O)Oc2cc(C)[nH]c(=O)c2[N+](=O)[O-])cc1OC,59.1*,4.2%,-2.7%,0.3%,164.1*,6.8%
O=C(NC(=S)NCCO)c1sc2ccccc2c1Cl,51.3*,-7.5%,-21.5%,-2.6%,111.3*,2.7%
SMILES,CHX counter,RE007 growth inh,Giardia FBPA inh,LmPK inhibitor,Shiga toxin inh,TbPYK inhibitor
CCC(C)NC(=S)Nc1ccc(C(=O)OC)cc1 (configuration not stated),25.8*,12.4%,0.1%,-1.7%,56.1*,0.8%
N/C(=N\OC(=O)CCCc1ccccc1)c1ccc(Br)cc1,11.2,-12.2%,·,-11.3%,-22.6,8.9%
CC(C)(C)C(=O)/C=C(\N)c1ccncc1,-1.3,7.7%,3.6%,-5.0%,-5.7,-0.6%
O=C(Nc1ccccc1N1CCN(C(=O)c2ccccc2)CC1)c1ccc([N+](=O)[O-])o1,3.0,-6.9%,3.4%,6.8%,26.3,-0.1%
Cc1ccc(C(=O)N/N=C/c2ccc3c(c2)OCO3)o1,62.6*,-7.6%,-7.1%,?,60.4*,-6.6%
C=C1C(=O)O[C@H]2C[C@@H](C)[C@@H]3C=CC(=O)[C@@]3(C)C[C@H]12,40.2*,-17.7%,2.9%,0.2%,46.7*,-1.0%
O=C(COc1ccc(Cl)cc1)NNC(=O)c1ccccc1C(=O)O,-3.9,5.9%,·,2.3%,-20.9,5.7%
CCOC(=O)c1ccc(NC(=O)CSc2nccn2-c2ccc(OCC)cc2)cc1,·,·,·,·,·,-14.7%
COc1cccc(NC(=S)NCc2cccnc2)c1,-3.5,-7.9%,-0.8%,0.0%,18.3,-10.6%
NC(=S)NNC(=O)COc1ccccc1O,-0.6,-6.9%,?,3.7%,-1.2,-0.8%
O=C(CSC1=NCCS1)N1CCN(c2ccccc2)CC1,26.4*,-0.7%,-2.6%,-2.4%,38.4*,-0.3%
CSc1ncccc1C(=O)Nc1ccc2nc(C)sc2c1,19.4*,-1.7%,-5.1%,1.8%,49.5*,-2.4%
COc1ccc2cc([C@@H](C)C(=O)O)ccc2c1,·,33.7%[18.4 µM],·,·,·,-37.4%
O=C(CCCN1C(=O)CCC1=O)Nc1ccc2c(c1)OCCO2,21.9*,8.7%,-2.8%,-2.6%,91.7*,-6.1%
COc1cc(C=NNc2ccccc2)ccc1OC(=O)c1ccccc1,·,34.7%,·,·,·,-0.2%
COc1cccc(-c2nc3c(c(SCc4ccccc4Cl)n2)Cc2c(CO)cnc(C)c2O3)c1,·,·,·,·,·,-9.2%
Cn1c(SCC(=O)NC2CC2)nnc1-c1cccs1,62.3*,13.5%,·,-12.2%,75.1*,-1.7%
Cc1cc(C)cc(NC(=S)NC(=O)C2CC2)c1,10.4,-15.5%,·,-13.4%,-22.4,-2.8%
O=C(N/N=C/c1ccc2c(c1)OCO2)c1cccc(NC(=O)c2ccccc2Cl)c1,12.2,10.3%,1.8%,-0.2%,47.9*,1.7%
C[C@@H](C(=O)NCc1cccc2ccccc12)[C@H]1C[C@]1(C)[C@H](NC(=O)OCc1ccccc1)c1ccccc1,·,·,0.7%,·,·,·
O=C(/C=C/c1cccs1)Nc1cccc(NC(=O)/C=C/c2cccs2)n1,40.2*,11.8%,-13.6%,-12.1%,90.0*,4.1%
CCOC(=O)[C@]12CCC=C1N(Cc1ccc(Cl)cc1Cl)C(=O)[C@H](CC(=O)N1CCC(c3ccccc3)CC1)C2,·,-17.3%,·,·,·,-2.9%
c1ccc(-c2noc(CSc3nnnn3C3CCCCC3)n2)cc1,28.5*,-19.7%,-1.3%,3.9%,45.7,4.8%

# High-throughput results as filed in PubChem.
